High-throughput results (PubChem)
Rows were chosen to be rich in hits. Some 4.1% of all compounds tested hit in one or more screens of this group.
hcDAF12 agonist = activators of H. contortus DAF-12 nuclear receptor | HEK293 hcDAF-12 lit1-tk-luc reporter, luminescence; 0% DMSO, 100% Δ7-dafachronic acid | activation, % at 6.8 µM | hit rate 1.4% among 370,000;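 active means activation above the mean of all tested compounds plus 3 SD, cut at about 5.5% in these data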;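 further: 100% = response to 3 µM Δ7-dafachronic acid high control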
ssDAF-12 act = activates DAF-12 receptor from parasite S. stercoralis. HEK293 ssDAF-12/GRIP1 lit1-tk-luc reporter, luminescence; % of 3 µM dafachronic acid response. activation, % at 6.8 µM. hit rate 1% among 370,000;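 active means activation above the mean over all tested compounds plus 3 SD, cut at about 0.9% in these data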;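 further: 0% = DMSO-only wells and 100% = 3 µM delta7-dafachronic acid wells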
DAX1 inh-1 = NR0B1 (DAX1) inhibition; HEK293 Gal4-DAX1 luciferase reporter, luminescence; hit rate 0.99% among 340,000; AID 504766; inhibition, % at 6.75 µM; P51843;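 active means inhibition above the mean over all tested compounds plus 3 SD, cut at about 4.2% in these data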;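 further: 0% = DAX1-transfected cells with DMSO and 100% = empty-vector control cells with DMSO; inhibition shows as a rise in luminescence from relieved DAX1 repression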
Target sequence (P51843 207-470 limits assumed): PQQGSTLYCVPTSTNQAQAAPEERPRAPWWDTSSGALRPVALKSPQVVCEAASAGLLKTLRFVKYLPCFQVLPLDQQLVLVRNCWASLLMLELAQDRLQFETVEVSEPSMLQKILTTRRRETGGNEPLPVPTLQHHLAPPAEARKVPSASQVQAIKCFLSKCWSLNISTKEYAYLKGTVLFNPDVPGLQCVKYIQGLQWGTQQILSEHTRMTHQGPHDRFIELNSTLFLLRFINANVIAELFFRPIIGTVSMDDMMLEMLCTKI
DAX1 inh-2 = blocks DAX1 repression of SF-1 activated StAR promoter. HEK293T StAR-luciferase reporter, SF-1/DAX-1 repression relief. inhibition, % at 6.8 µM. hit rate 1.1% among 370,000. AID 652010;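 active means inhibition above the mean over all tested compounds plus 3 SD, cut at about 3.6% in these data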;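 further: 0% = DAX-1 cells with DMSO and 100% = cells lacking DAX-1 with DMSO; higher inhibition means more luminescence from relief of DAX-1 repression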
hgDAF12 agonist = activates the H. glycines DAF-12 receptor ligand-binding domain; HEK293 GAL4-hgDAF12 UAS-luciferase reporter, agonist luminescence; normalized to butyrate control; activation, % at 6.8 µM; hit rate 1.8% among 370,000; AID 687014;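 active means activation above a cutoff set at the mean of all screened compounds plus 3 SD, cut at about 10% in these data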;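 further: 0% = DMSO wells and 100% = sodium butyrate wells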
* marks the source's active call; other numbers are inactive results; / = no result given.

SMILES	hcDAF12 agonist	ssDAF-12 act	DAX1 inh-1	DAX1 inh-2	hgDAF12 agonist
C[C@@H]1CN([C@H](C)CO)C(=O)c2cc(NC(=O)Cc3cn(C)c4ccccc34)ccc2O[C@H]1CN(C)C(=O)Nc1ccc2c(c1)OCO2	6.2*	-1	0	0	3
COc1cc(Cl)cc(C(c2c(C(=O)O)[nH]c3ccccc23)c2c(C(=O)O)[nH]c3ccccc23)c1O	5.7*	-1	1	1	2
COC(=O)[C@H](C)N(Cc1cn(Cc2ccccc2)nn1)S(=O)(=O)c1ccccc1Br	-1	-1	/	-1	2
CC1CCC/C(=N\NC(=O)Nc2ccccc2)C1 (stereo not drawn)	4	-1	4.8*	0	4
Cc1ccc2nc(SCC(=O)c3ccc4c(c3)NC(=O)CO4)[nH]c2c1	5	0	-1	1	11*
Cc1ccccc1CN1CCCCC(NC(=O)c2ccccc2C(F)(F)F)C1=O (stereo not drawn)	-4	-1	/	-1	-5
C/C(=N\NC(=O)c1cccc2ccccc12)c1ccccn1	-2	-1	-1	-1	0
Cc1nc(N2CCN(C(=O)c3ccco3)CC2)nc2c1C(=O)CCC2	2	-1	1	3	2
COc1ccc(-c2cc3ccc(OCC(N)=O)cc3oc2=O)cc1OC	2	-1	0	0	2
COCC(=O)N1CC[C@H]2[C@@H]1c1cc(-c3cccc(OC)c3)ccc1N(C)[C@H]2CO	-2	-2	/	-1	-3
O=C(NC(=S)NCc1ccccc1)c1cccnc1	4	1.0*	-1	0	2
O=C(N/N=C/c1ccc(O)cc1)c1cccc(C(F)(F)F)c1	2	-1	-1	0	1
CCOC(=O)C1=C(C(=O)OCC)C2N(Cc3ccc(C#N)cc3)c3ccccc3[C@@]23C[C@@H](C(=O)OC)N(S(=O)(=O)c2ccccc2)C3=N1 (stereo partly drawn)	1	-1	/	-1	2
CCOc1ccccc1C(=O)N[C@H](C(=O)Nc1nc2c(s1)CCCC2)C(C)C	3	4.1*	0	0	6
N#Cc1ccc(Cn2ccc3ccc(-c4ccc5ccn(Cc6ccccc6)c5c4)cc32)cc1	1	-1	/	-1	3
CCCCn1c(N)c(N(CC(C)C)C(=O)CCCn2c(=O)oc3ccccc32)c(=O)[nH]c1=O	-1	-1	4.3*	0	1
CCN(CC)C(CNC(=O)CSc1nnnn1-c1c(C)cccc1C)c1ccco1 (stereo not drawn)	-1	0	0	3.6*	0
O=C(NC1CCCCN(Cc2ccc(Cl)cc2)C1=O)C1C2CC3CC(C2)CC1C3 (stereo not drawn)	-2	0	/	0	-3
O=S(=O)(c1ccc(CN2CCOCCOCCN(Cc3ccc(S(=O)(=O)C(F)(F)F)cc3)CCOCC2)cc1)C(F)(F)F	-4	-2	/	/	-4
Cc1ccc(CN2CCCCC(NC(=O)Nc3ccccc3F)C2=O)cc1 (stereo not drawn)	-2	-1	/	-1	0
COc1ccc(C(=O)Nc2ccc3[nH]ccc3c2)cc1	9.5*	2.5*	-7	3	16*
O=C(NCCc1c[nH]c2ccccc12)c1ccc([N+](=O)[O-])cc1	2	0	1	0	3
O=C(NCc1cccs1)C1CCN(S(=O)(=O)c2cccc3cccnc23)CC1	-2	-1	4.3*	-1	0
Cc1ccc(-n2c(SCC(=O)Nc3ccc(S(=O)(=O)Nc4nccs4)cc3)nnc2-c2cccs2)cc1	0	-1	/	1	-2
COc1ccc2c(CC(=O)N3CCc4ccccc43)coc2c1	5.8*	1	1	3	10
SMILES	hcDAF12 agonist	ssDAF-12 act	DAX1 inh-1	DAX1 inh-2	hgDAF12 agonist
CN(C)C(=S)NC(=S)Nc1ccc2ccccc2c1	12*	1.3*	0	3	17*
O=C(NNC(=S)Nc1ccccc1)Nc1ccccc1	3	0	1	2	8
C=CCCCCCCCCC(=O)NNC1CC(=O)N(c2ccccc2)C1=O (stereo not drawn)	-1	-1	2	0	-1
Cc1noc(C)c1NC(=O)N(C)C[C@H]1OCCCC[C@@H](C)Oc2ccc(NC(=O)c3ccccc3)cc2C(=O)N([C@H](C)CO)C[C@@H]1C	-1	-1	1	0	0
N#Cc1cc2cc3c(cc2nc1Cl)OCCO3	-3	-1	-1	3	-5
C[C@H](O)[C@@H]1CN2CCc3c([nH]c4c(-c5ccc6c(c5)OCO6)cccc34)[C@@H]2C[C@@H]1N(C)C(=S)NCCc1ccccc1	0	0	/	0	2
O=S1(=O)N[C@@H](Cc2ccccc2)COc2cccc(N3CCCCC3)c21	-1	-1	/	-1	0
O=C(O)CCCC(=O)Nc1nc2n(n1)C(c1ccc(F)cc1)CC(c1ccc(Cl)cc1)N2 (stereo not drawn)	-1	1.8*	1	0	2
NC(=O)CSCc1nc2ccccc2s1	6.0*	1	0	0	2
Oc1ccc(Oc2ccccc2F)c2cccnc12	5.7*	-1	/	/	2
